Most compounds without a hit are left out; they make up all but 6.1% or so of the library.
D1 antagonist = antagonists of human D1 dopamine receptor; HEK293 TREx D1 cells, calcium flux, dopamine EC80; hits give low values; activity change, negative = inhibition, % at 10 µM; 360,000 tested, 3.2% active; AID 504652; in the data active means activity change below about -30%
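After overnight tetracycline induction at 30 C, force-coupled D1 HEK293 cells took up a no-wash calcium dye at room temperature. Compounds were added and monitored 180 s, and the response to EC80 dopamine was then recorded.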
D3 antag = blocks the human D3 dopamine receptor | P35462 | D3R cells, DiscoveRx beta-arrestin luminescence, antagonist mode; hits give low values | max response, negative = inhibition, % | 360,000 tested, 2.5% active | AID 652054; in the data active means max response below about -50%; inconclusive means no clear call, values can overlap the other calls
Target sequence (P35462 whole entry, looked up): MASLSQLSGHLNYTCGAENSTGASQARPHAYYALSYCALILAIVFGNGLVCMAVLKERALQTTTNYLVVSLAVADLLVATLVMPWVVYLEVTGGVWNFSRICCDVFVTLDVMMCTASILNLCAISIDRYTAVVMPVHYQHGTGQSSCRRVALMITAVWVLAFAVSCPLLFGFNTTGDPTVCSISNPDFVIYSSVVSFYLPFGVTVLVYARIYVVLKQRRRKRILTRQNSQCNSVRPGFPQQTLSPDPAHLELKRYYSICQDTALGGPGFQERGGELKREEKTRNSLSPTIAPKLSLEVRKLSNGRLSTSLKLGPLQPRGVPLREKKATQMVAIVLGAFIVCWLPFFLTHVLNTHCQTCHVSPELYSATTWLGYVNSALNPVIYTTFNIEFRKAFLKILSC
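Cells expressing the human receptor were seeded at 1500 cells/well, incubated overnight at 37 degrees C in 5% CO2, then exposed to library compounds with dopamine controls for 90 minutes at 37 degrees C before luminescent detection.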
D1 PAM = enhances dopamine response at the human D1 receptor; P21728; HEK293 TREx D1 cells, calcium flux, dopamine EC20 potentiation; potentiation, % at 10 µM; 360,000 tested, 0.036% active; AID 504651; in the data active means potentiation above about 30%
D1 ag = agonists of human D1 dopamine receptor. P21728. HEK293 T-REx D1 cells, calcium flux, agonist mode. activation, % at 2 µM. 360,000 tested, 1% active; in the data active means activation above about 30%
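Tetracycline-induced HEK293 TREx D1 cells, force-coupled to calcium signalling, were dye-loaded with a no-wash calcium kit. Compound was pin-added after a 10 s baseline. Fluorescence was read kinetically at 1 cycle/s for 180 s, with calcium rises flagged as agonism.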
D3 ag = agonists of human D3 dopamine receptor; 410,000 tested, 0.58% active; P35462; D3R DiscoveRx beta-arrestin cells, luminescence, 90 min; max activation, %; in the data active means max activation above about 30%
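Agonist-mode cell screen: cells plated at 1500/well and incubated overnight at 37 °C, then exposed to library compounds for 90 min at 37 °C. Detection reagent was added for 30–60 min at room temperature, and luminescence was read.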
Large screens that a line does not name were inactive; ! = a repeat was not active.

COc1ccc(-n2cc(CNCCc3nc(C)cc(C)n3)c(-c3ccccc3Cl)n2)cc1	D3 antag -85, D1 ag 40
CNc1nc(-c2ccc3c(c2)CCN3C(=O)c2ccc(F)cc2)cs1	D1 antagonist -38
CCCN(CCC)C(=O)c1nn(C)c2c1CSc1ccc(C)cc1-2	none (no result: D3 antag)
Cc1cccc(C(=O)Oc2c(Sc3ccccc3)c(C)nn2C(C)(C)C)c1	none (no result: D3 antag)
CCCCN(C)CC(O)Cn1cc(/C=C/C(=O)c2ccc(C)cc2)c2ccccc21 (stereo unspecified)	D1 ag 33
CCOC(=O)CCc1ccc(NC(=O)/C=C/c2ccc([N+](=O)[O-])o2)cc1	none (no result: D1 antagonist, D1 PAM, D1 ag)
OC(COc1ccccc1)CN1CCCC1 (stereo unspecified)	none
O=C(NCCN1CCOCC1)Nc1ccc(Cl)cc1Cl	D1 antagonist -45
Cn1c(=O)c2sccc2n2c(CCC(=O)N3CCN(c4cccc(Cl)c4)CC3)nnc12	none (no result: D3 antag)
CC(=O)Nc1ccccc1-c1nc2ccccc2n(CC(=O)Nc2ccc(C)c(Cl)c2)c1=O	none (no result: D3 antag)
CCc1ccc2occ(CC(=O)Nc3ccc(OC)c(Cl)c3)c2c1	none (no result: D3 antag)
O=C1C(Cc2ccccc2)Nc2ncnc(N3CCCCC3)c2N1Cc1ccccc1 (stereo unspecified)	none (no result: D1 antagonist, D1 PAM, D1 ag)
COC(=O)CN1C(c2ccc(Cl)cc2)=Nc2ccc(Cl)cc2C1c1ccccc1 (stereo unspecified)	none
CN(C)CCCOc1nn(Cc2ccccc2)c2ccccc12	D1 antagonist -31, D3 antag -93
COCCCNC1=C(Cl)C(=O)c2ccccc2C1=O	none
O=C(NCc1ccc2c(c1)OCO2)c1c(-c2ccccc2)sc2ccccc12	D3 ag 67 (no result: D1 antagonist, D1 PAM, D1 ag)
O=C(c1ccco1)N1CCN(C2CCCC2)CC1	D3 antag -74
COc1ccccc1NC(=S)N1CCNC(=O)C1CC(=O)Nc1cccc(C)c1 (stereo unspecified)	none
CCCCCC(=O)N/N=C/c1cc(Br)c(O)c(OC)c1	D1 antagonist -39
Cc1c(C(=O)N(Cc2ccco2)Cc2cccs2)oc2ccccc12	none (no result: D1 PAM)
Cn1ccc2c(N(Cc3ccccc3)Cc3ccccc3)cc3c(c21)C1CCC3C1 (stereo unspecified)	D3 antag -56 (no result: D1 antagonist, D1 PAM, D1 ag)
CC(C)c1c(C(=O)N/N=C/c2ccsc2)nnn1-c1nonc1N	D1 ag 39
Cc1ccc(OCCOCCN2CCCCC2)c([N+](=O)[O-])c1	none
COc1cccc(C2C(C(=O)Nc3ccccc3)=C(C)Nc3nnnn32)c1OC (stereo unspecified)	none (no result: D3 antag)
CN(C)CCCN(C(=O)CCSc1ccccc1)c1nc2cc3c(cc2s1)OCO3	D3 antag -50
Cc1cccc(Oc2nc3ccccn3c(=O)c2/C=C(\C#N)c2nc3ccccc3s2)c1C	none (no result: D3 antag)
Cc1ccc2nc(-c3ccc(N4C(=O)CC(N5CCN(CCO)CC5)C4=O)cc3)sc2c1 (stereo unspecified)	D1 antagonist -35.9, D3 antag inconclusive
Cc1nc(N2CCN(c3ccccc3)CC2)c2c3c(sc2n1)CCC3	none (no result: D3 antag, D3 ag)
CCN(C(=O)COC(=O)c1ccccc1SCC(=O)NC1CCCCCCC1)C1CCS(=O)(=O)C1 (stereo unspecified)	none
COC(=O)c1ccc(C)c(NS(=O)(=O)c2ccc(NC(C)=O)cc2)c1	D3 antag -55
CC(=O)NCC(=O)OCC(=O)Nc1ccc(C(C)=O)cc1	D1 antagonist -31
O=C1Cc2cc(NS(=O)(=O)c3ccc([N+](=O)[O-])cc3)cc3c2N1CCC3	D1 antagonist -32.3
O=C(COC(=O)/C=C/c1cccs1)Nc1ccc2ccccc2c1	D1 antagonist -35
CN(CC(=O)Nc1cc([N+](=O)[O-])ccc1Cl)Cc1ccc(Br)cc1	D3 antag -85
COc1ccccc1N1CCN(CCCNC(=O)Nc2ccccc2)CC1	none
CN(C)c1ccc(Cc2cc3c(O)ccc(O)c3cc(Cc3ccc(N(C)C)cc3)c2=O)cc1	D3 antag -51.1 (no result: D1 antagonist, D1 PAM, D1 ag)
CC(=O)c1ccc(NC(=O)C2=CC(c3ccc4c(c3)OCO4)=NS(=O)(=O)N2C)cc1	D1 ag 33!
Cc1c(NC(=O)CN2c3cccc4cccc(c34)S2(=O)=O)c(=O)n(-c2ccccc2)n1C	none
COc1ccc(-c2nc(-c3ccccc3)c(-c3ccc(F)cc3)[nH]2)c(OC)c1C	none (no result: D3 antag)
Cc1cc(-c2nn3c(-c4ccccc4)nnc3s2)c2ccccc2n1	D1 antagonist -33.2
CCOC(=O)N1CCN(S(=O)(=O)N2CCCC(C(=O)NCCc3ccc(Cl)cc3)C2)CC1 (stereo unspecified)	D1 antagonist -41
OC(CSc1c(Cl)cccc1Cl)CN1CCN(c2ccc(F)cc2)CC1 (stereo unspecified)	D3 antag -89
O=C(COC(=O)C12CC3CC(CC(O)(C3)C1)C2)Nc1ccc(Cl)cc1F	none
O=C(NC(=S)Nc1ccc(N2CCOCC2)c(Cl)c1)c1cccs1	none
CCOc1ccc(C(=O)c2cn(CC(=O)Nc3ccc(F)cc3)c3cc4c(cc3c2=O)OCCO4)cc1	none (no result: D3 antag)
O=C(Nc1nc2c(s1)CN(Cc1ccccc1)CC2)c1cccc(S(=O)(=O)N2CCc3ccccc32)c1	D1 ag 73
CCOc1ccc(CNC(=O)C2Cc3cc(S(=O)(=O)N4CCCCCC4)ccc3N2C(C)=O)cc1 (stereo unspecified)	none (no result: D3 antag)
Cc1ccccc1CCNC(=O)c1cc2cc(S(=O)(=O)N3CCCCC3)ccc2n1C	none (no result: D3 antag)
CC1(C)Cc2cccc(OC(=O)NC3CCCCC3)c2O1	none (no result: D1 antagonist, D1 PAM, D1 ag)
Cn1nnc2c[n+](CC(=O)c3ccc4ccccc4c3)cc(Br)c21	D3 antag -53
O=S(=O)(c1cc(F)ccc1F)N1CCN(c2ccccn2)CC1	D1 antagonist -52
CCc1cc(=O)oc2cc(OCC(=O)NCCCn3ccnc3)ccc12	D1 antagonist -36.7
Cc1ccc(N2CCN(C(=O)C3CCN(S(=O)(=O)c4ccc5c(c4)oc(=O)n5C)CC3)CC2C)cc1 (stereo unspecified)	D1 antagonist -44 (no result: D3 antag)
O=C(CN1CCC(n2nnc3ccccc32)CC1)Nc1ccc2c(c1)CCC2	D3 antag -65
COc1cccc2c1OCC(CN1CCN(Cc3ccccc3)C(CCO)C1)=C2 (stereo unspecified)	D3 antag -93.6
Cc1ccc(/C=N/NC(=O)c2nnn(-c3nonc3N)c2-c2cccs2)cc1	D1 ag 163
Cc1cccc(-c2noc(-c3ccc(NCc4ccccc4)c([N+](=O)[O-])c3)n2)c1	none (no result: D3 antag)
Cc1ccc2c(c1)NC(=O)C(CC(=O)Nc1ccc(CN3CCC(C)CC3)cc1)O2 (stereo unspecified)	D3 antag -60.6 (no result: D1 PAM)
Cc1cc(=O)[nH]c(N2CCCNCC2)n1	none
COc1ccc(C(CNC(=O)C(C)(C)Oc2ccc(Cl)cc2)N2CCCCC2)cc1 (stereo unspecified)	D3 antag -83
O=[N+]([O-])c1cc([N+](=O)[O-])c(Oc2cccc3c2CCCC3)cc1NN1CCCCC1	none (no result: D1 antagonist, D1 PAM, D1 ag)
CC1OC(CC(=O)O)CC2=C1C(=O)c1c(O)cccc1C2=O (stereo unspecified)	D3 antag -94 (no result: D1 antagonist, D1 PAM, D1 ag)
CCCCN(CC)C(=O)Cn1nc(Cc2ccncc2)c2ccccc2c1=O	none
Cn1cc(CN2CCCC(CNS(=O)(=O)c3cccc4cccnc34)C2)cn1 (stereo unspecified)	none
CCc1ccccc1NC(=O)Nc1cc(C(=O)NCc2ccc(C)cc2)ccc1N1CCCC1	none (no result: D3 antag)
